The experiment has as its system LXRb homodimer (NR concentration 270 nM). Put plainly: PBM binding z-score (relative to random genomic background probes); higher = stronger binding; sequences stand for … in GC…GCGATTGACAGCGTAGAATGAAGG
In a few lines: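 Ligand-free nuclear receptor dimers were bound for 1 h to custom Agilent 4×180K protein-binding microarrays. Detection used antibodies against each partner (one per run). Binding z-scores rest on regression-normalized fluorescence, with random background probes as the reference.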
Consider CCTAGCAGGCCAGGGTCACACAAGCATTTCGCTT, for which the PBM binding z-score is -0.795.

ATATGTAGGTTATGGGGTCATTCAGTTTGCGCAT yielded a PBM binding z-score of 2.36.

The sequence ACTATTACTTGAGACGAGGGCAACCGATAGGTTG displayed a PBM binding z-score of 1.02.

In the case of CCTACTGGGCCATCAAGTCATTGATATCAACGTT, the PBM binding z-score is -0.319.

Turning to TCATAAAGGTAAAGGTGAAAGTCGAACGATATGA, the PBM binding z-score was -0.307.

In turn, TCTGCTAGTTCAGTTGGTCAGCTAACGAGCTGCC had a PBM binding z-score of 0.193.

TCATATATGTAAACAGGTGAAAGTCCGTAAGTTA yielded a PBM binding z-score of 0.115.

As to ATTTCTAGGTAACCAAGTTCAGTGAATGCCGAAC, the PBM binding z-score worked out at 0.68.

As to ACTAGTTGGTCAGCTGACGTCACACACAATTCGG, the PBM binding z-score was 0.287.

As to ACAGAAAGGTGAGTGAAGGTAACTCAGCTGGACG, the PBM binding z-score was -0.612.

For the sequence TCTAGTTGGTCACGGAGCTCACACACGACGGGTA, the PBM binding z-score was -0.134.

Sequence ATCTCTAGGTAACCATGTTCAGTGAATGCCGAAC registered a PBM binding z-score of 0.529.

AGTCAAAGTTCATCTAGGAAACGTAAGATATGCT returned a PBM binding z-score of 2.09.

The sequence TCTATTAGTTGAAGGGCAACCGCCGAGTCCGTTT showed a PBM binding z-score of 0.231.

Take TCAGATAGGTAAACAGGTGAAAGTCCGTAAGTTA: the PBM binding z-score is -0.225.

In the case of CCGACTGGGGCATAAGGGTACCATAAGCCAGCCC, the PBM binding z-score is -1.67.

Consider ATATCTAGGTTAAGGGTCATTCAGGTTGGTTCGC, for which the PBM binding z-score came to 2.55.

As to TGTTGTAGATCAATAGAGGTTAAGAAAGTGCGCT, the PBM binding z-score was 1.01.

For the sequence CCTAGTGGGTCAAGGTCACACACGCTATAGGTAC, the PBM binding z-score was determined as 0.411.

ACTATGAGTTGACTTAGGGCAACCGATACGACGC: the PBM binding z-score came to 0.578.

With GCTGCTAGGTCAATTGATGGTCAGCTAAAGCTCG, the PBM binding z-score was 0.292.

On to CCTACTGGGCCATTCAGAGGTCATTGGTCATATG, for which the PBM binding z-score turned out to be 0.551.

In the case of TTACTAAGGTGAAAGGTCGTTGATGCACGCCTTG, the PBM binding z-score was -0.065.

As for TCATATAAGTAAATGCTAGGTGAAAGTCCGATCT, the PBM binding z-score amounted to 0.419.

Regarding CGTCCAAGGTCAAAGGTCAGTGGAGAGATGACGG, the PBM binding z-score was 2.07.

With GGAACGAGGGCAAAGTTGCTAGCATCTGTCGACG, the PBM binding z-score was -0.761.

For CCTGCTAGGTGAATGGTCAGCTAAAGCAGCTCGC, the PBM binding z-score is -0.989.

The sequence CGTCAAAGTTCAATTAAGGTAACGTAAAGCACGC returned a PBM binding z-score of 2.06.

In turn, ACTATTAGTTAACTTAGGGCAACCGATACGACGC yielded a PBM binding z-score of 0.392.

Consider TCTGCTTGGTCAGTTGGTCAGCTAACGAGCTGCC, for which the PBM binding z-score is -0.0318.

CCTAATGGGCCAAGGTCATTGATCAGTCAAAGCA: the PBM binding z-score is -0.303.

In turn, ACTGGGAGGACAAAGGTCAGAGCTACGCCAGTGA showed a PBM binding z-score of 1.04.

For GCGACTGGGGCAAAGCAGGTTACCAAAAGGTTGG, the PBM binding z-score was -1.32.

TCATATAGGTAAAGGTGAAAATCGAACGATATGA: the PBM binding z-score came to 0.0615.

In turn, ATCTCTAGGTAACAAGTACAGTGAAAGAGAGGAC displayed a PBM binding z-score of 0.894.

As to CCTCGGTGGACAGAAGGTCAGAGCTGTCCGCTTT, the PBM binding z-score is -0.688.

Turning to GCTGCTAGGTCAGCTGATGGTCAGCTAAAGCTCG, the PBM binding z-score was -1.13.

Sequence ACTAGTTCGTCAGCTGAGGTCACACACAATTCGG gave a PBM binding z-score of 0.796.

In the case of CCTACTGGGCCAAGAAAGGTCATTGATTCAGTGA, the PBM binding z-score is -0.225.

For TCTGCTAGGACAGTTGGTCAGCTAACGAGCTGCC, the PBM binding z-score was -0.315.
